Compounds with a hit are over-represented: about 0.59% of the library has one in this group of screens.
DUSP3 inh: VHR1 phosphatase inhibitors, primary screen, biochemical, absorbance, uHTS | Dual specificity protein phosphatase 3 (Homo sapiens), P51452 | recombinant VHR phosphatase, pNPP absorbance | inhibition, % at 13.3 µM | 0.52% of 290,000 active; in the data active means inhibition above about 50%
Target sequence (P51452 whole entry, looked up): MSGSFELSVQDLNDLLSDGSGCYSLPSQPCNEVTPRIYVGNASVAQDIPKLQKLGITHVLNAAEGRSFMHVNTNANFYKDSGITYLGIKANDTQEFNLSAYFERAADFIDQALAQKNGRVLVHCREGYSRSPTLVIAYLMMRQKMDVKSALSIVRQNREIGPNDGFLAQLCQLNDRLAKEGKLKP
Mtb bLac sens: beta-lactam sensitization of Mtb H37Rv, H37Rv; 0.27% of 330,000 active; AID 434955, 2010; M. tuberculosis H37Rv growth with meropenem, percent inhibition; inhibition, % at 25 µM; call rule not given here;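 further: growth measured after seven days incubation then overnight dye step; 0% = bacteria only wells and 100% = bacteria with antibiotic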
Mtb hypoxia rep: PubChem AID 1159583. M. tuberculosis hypoxia-regulated fluorescent reporter, fluorescence. fluorescence inhibition, % (test concentration not listed). 0.1% of 300,000 active; in the data active means fluorescence inhibition mostly above about 23%, no sharp cut-off; inactive means mostly below about 17%
Mtb UGM inh: M. tuberculosis UGM enzyme inhibitors, primary screen, biochemical, fluorescence polarization, single point; UDP-galactopyranose mutase (Mycobacterium tuberculosis (strain ATCC 25618 / H37Rv)), …; purified UGM, fluorescence polarization probe displacement; inhibition, % at 10 µM; 0.06% of 320,000 active; in the data active means inhibition above about 10%, passing the limit was not always enough; inconclusive means no clear call, values can overlap the other calls
Target sequence (P9WIQ1 whole entry, looked up): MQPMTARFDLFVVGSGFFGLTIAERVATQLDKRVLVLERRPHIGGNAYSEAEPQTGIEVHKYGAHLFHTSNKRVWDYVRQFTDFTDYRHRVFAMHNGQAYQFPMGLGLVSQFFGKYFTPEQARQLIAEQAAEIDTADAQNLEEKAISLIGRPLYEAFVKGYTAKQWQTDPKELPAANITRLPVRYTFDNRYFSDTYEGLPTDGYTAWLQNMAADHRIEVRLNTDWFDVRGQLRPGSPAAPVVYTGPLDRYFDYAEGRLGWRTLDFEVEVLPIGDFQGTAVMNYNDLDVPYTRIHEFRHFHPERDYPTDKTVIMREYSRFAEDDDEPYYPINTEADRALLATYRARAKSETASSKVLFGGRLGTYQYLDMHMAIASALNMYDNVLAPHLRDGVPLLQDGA
Rv3671c inh: Rv3671c serine protease inhibitors, primary screen, biochemical, fluorescence polarization, M. tuberculosis H37Rv; P9WHR9; inhibition, % at 5.96 µM; 0.048% of 320,000 active; AID 2606, 2010; in the data active means inhibition above about 38%;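 further: extracellular domain of Rv3671c used as enzyme; 0% = enzyme with DMSO and 100% = no enzyme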
Active calls of the source: *; ? = inconclusive; / = no result shown.

SMILES	DUSP3 inh	Mtb bLac sens	Mtb hypoxia rep	Mtb UGM inh	Rv3671c inh
COc1cc(C(C)=O)ccc1OCc1cc(C(=O)N(C)CCC2CCCCO2)no1 (stereo unspecified)	57.7*	8.1	3.8	-1.5	-3.2
CCOC(=O)c1c(S(=O)(=O)Nc2ccc(C)c(F)c2)c(C)n(C)c1C	35.2	0.5	-4.0	-1.6	-5.2
O=C(CN1CCCC1)NC(c1ccccc1)c1ccccc1	51.0*	-7.1	5.8	0.0	6.9
COc1ccccc1C(=O)c1nc2ccccc2n1C	58.2*	-5.3	1.1	-0.4	-3.0
Cc1nn(C)c(C(=O)NCc2ccc(Cl)cc2)c1Cl	0.1	7.2	15.0	-2.7	-4.9
COc1ccc(O)c(CN2CCCC(N3CCN(c4ccc(F)cc4)CC3)C2)c1 (stereo unspecified)	44.4	2.9	-7.3	3.3	-3.7
COC(=O)C1C(=O)C=C(Nc2ccc(F)cc2)CC1c1ccc(OC)cc1 (stereo unspecified)	15.2	3.6	9.7	-1.1	-6.6
O=C(NCCN1CCCCC1)Nc1ccc(Cl)cc1	57.0*	-2.0	14.1	2.3	-2.9
COc1ccccc1N1CCN(C2CCCN(C(=O)C3=NN(C)C(=O)CC3)C2)CC1 (stereo unspecified)	52.1*	-1.2	10.0	1.3	4.2
O=C(Nc1ccccc1Br)c1cccc2ccccc12	/	/	14.2	-0.6	8.3
CCCCCn1nc(-c2ccccc2)c2nc3ccccc3nc21	14.7	-3.2	/	37.7*	-1.9
CC(C)Cn1c(=O)c(C(=O)Nc2cnccn2)c(O)c2ccccc21	7.9	-6.1	3.2	-3.8	7.4
COc1ccc(N2CCN(C3CCCN(Cc4ccc(F)cc4Cl)C3)CC2)cc1 (stereo unspecified)	51.3*	2.8	-0.8	5.5	4.2
CCc1nc(N2CCN(C(=O)c3ccco3)CC2)c2oc3ccccc3c2n1	51.9*	?	10.4	-0.3	2.0
COc1cc(C(=O)N2CCCN(C)CC2)cc(OC)c1C	56.9*	-9.9	0.9	-0.6	-3.6
O=C(Nc1ccc(N2CCOCC2)cc1)c1cccc(-n2cnnc2)c1	53.4*	-13.9	2.6	0.6	-4.1
O=C(O)C1CCCC2CN3CCc4c([nH]c5ccccc45)C3C(O)C21 (stereo unspecified)	55.7*	-2.2	11.8	0.5	5.5
COc1ccc(C(=O)OCC[N+]2(C)CCOCC2)cc1	52.7*	-5.3	1.6	-0.2	6.9
CNC(=O)CSc1nnc(-c2ccco2)n1-c1cccc(C)c1	10.8	-3.6	13.4	0.2	3.7
O=C(COC(=O)c1ccccc1O)NC1CCCc2ccccc21 (stereo unspecified)	/	3.4	32.6*	0.7	0.4
CC(=O)N1CCCc2cc(S(=O)(=O)N3CCCC(C(=O)Nc4cccc(C)c4)C3)ccc21 (stereo unspecified)	54.2*	0.3	-1.4	-0.5	-2.0
COc1cccc(/C=C2\SC(=O)N(CCC(=O)NC3CCS(=O)(=O)C3)C2=O)c1 (stereo unspecified)	14.9	-1.0	6.9	-0.9	1.8
Cc1cc(C(=O)NN=Cc2ccc(-c3cccc(Cl)c3Cl)o2)n[nH]1	/	/	-6.5	/	/
O=C(CSc1nnc(COc2ccc(Cl)cc2)o1)NC1CCCCC1	/	-3.4	16.5	-0.6	4.1
CC1CCC2[C@@H](C)C(=O)OC3O[C@]4(C)CCC1C32OO4 (stereo partly specified)	/	2.2	84.3*	-1.9	7.6
SMILES	DUSP3 inh	Mtb bLac sens	Mtb hypoxia rep	Mtb UGM inh	Rv3671c inh
COc1ccc(/C=C/C(=O)N(C)CC(=O)Nc2cccc(F)c2)cc1S(=O)(=O)N1CCCCC1	/	/	-3.5	/	/
O=C(C1CC(c2ccc(F)cc2)=NO1)N1CCc2ccccc2C1 (stereo unspecified)	29.4	4.4	/	0.9	8.5
CC1CCCN(CCCNC(=O)c2ccc(CS(=O)(=O)Cc3cccc(Cl)c3)o2)C1 (stereo unspecified)	29.6	-4.3	6.8	0.5	3.4
O=C(CSc1ncccc1C(=O)O)c1ccccc1F	7.2	1.4	-10.4	-1.2	-2.3
CN1/C(=C\C=C\C2=[N+](C)c3ccc4ccccc4c3C2(C)C)C(C)(C)c2ccccc21	19.2	62.0	/	1.2	186.6*
Cc1cc(OCC(=O)OCC(=O)NCc2ccco2)ccc1Cl	/	9.5	-4.1	2.8	-5.1
COC(=O)C1=C(c2ccc(S(C)(=O)=O)cc2)CC2CCC1N2C(=O)NC1CCCCC1 (stereo unspecified)	/	/	3.7	/	/
O=C(N=C1SC2CS(=O)(=O)CC2N1c1ccccc1)c1cccc([N+](=O)[O-])c1 (stereo unspecified)	/	3.3	0.9	-1.1	-0.5
O=C1CCC(C(=O)N2CCC(O)CC2)CN1CCc1ccc(Cl)cc1 (stereo unspecified)	6.5	-7.1	2.2	2.7	7.5
CC(=O)Oc1cccc(/C=N\NC(=O)C(=O)N/N=C/c2cccc(OC(C)=O)c2)c1	/	1.5	/	0.4	-3.2
O=C(NCC(=O)N(c1ccccc1)C(C(=O)NC1CCCCC1)c1cccnc1)c1cccs1 (stereo unspecified)	52.0*	-5.6	11.4	0.8	-4.4
COc1ccccc1N1CCN(C2CCCN(C(=O)c3cscn3)C2)CC1 (stereo unspecified)	5.3	1.7	/	0.5	8.1
CCc1ccc(OCC(=O)NNCC(=O)Nc2ccc(OC)cc2)cc1	/	/	56.9*	/	/
Cc1cccc(N(C(=O)CNC(=O)c2cccs2)C(C(=O)NC2CCCC2)c2cccnc2)c1 (stereo unspecified)	56.7*	3.9	3.0	-0.9	3.6
COc1ccc2oc(=O)c(C(=O)NC3CCCCCC3)cc2c1	50.2*	3.5	4.4	0.9	-2.4
CCCCN=C1NC(=O)C(CC(=O)Nc2ccc(Cl)cc2)S1 (stereo unspecified)	31.0	-1.6	15.6	-0.7	1.2
Cc1ccc(NC(=O)c2ncn(CC(=O)NCc3nc4ccccc4[nH]3)n2)cc1C	/	/	-15.3	/	/
C=CCNC(=O)N1CCC(n2nccc2NC(=O)CCCc2ccccc2)CC1	55.6*	5.4	-0.7	2.1	-0.8
COc1ccc(NC(=O)CON=CC(=O)Nc2ccc(C)cc2)c(OC)c1	/	1.9	25.8*	-1.1	1.0
COc1cccc(/C=C2\SC(=O)N(CC(=O)NC3CCS(=O)(=O)C3)C2=O)c1 (stereo unspecified)	59.8*	6.2	-13.0	0.7	-2.3
CS(=O)(=O)N(CC(=O)NCC1CCCO1)c1cccc([N+](=O)[O-])c1 (stereo unspecified)	56.3*	-1.6	1.3	-2.5	0.5
Cc1ccc(S(=O)(=O)c2nc(S(C)(=O)=O)sc2N2CCN(C)CC2)cc1	55.5*	-4.9	-0.9	4.9	-1.6
CCOC(=O)N1CCN(Cc2cccs2)CC1	-0.8	-13.6	10.3	-2.0	-6.1
NC(=O)C[C@H](NC(=O)c1ccc(Cl)cc1)C(=O)OCc1ccccc1	/	-0.2	27.8*	0.5	7.7
COc1ccccc1N1N=C(C(=O)c2ccccc2)C2C(=O)N(c3ccc(Br)cc3)C(=O)C21 (stereo unspecified)	1.4	2.6	2.9	30.8*	0.8
Cc1[nH]n(-c2ccccc2)c(=O)c1N=Nc1c(Cl)cccc1Cl	58.7*	-6.6	2.4	3.5	-5.7

High-throughput results (PubChem)
